This is an account of results in PubChem BioAssay.

Experiment [1] can be described thus: inhibitors of TNFa-induced NFkB p65 translocation, primary screen, imaging, HUVEC, MLSMR starter and 10KST1 sets (AID 438).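 Also: compound added about 3h40 before a 20 min TNFalpha stimulation.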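 As to inhibition: signal is the nuclear over cytoplasmic p65 intensity ratio per well.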 The conditions noted are these: HUVEC TNFa-induced p65 nuclear translocation; cell count: measured here: nuclei count (cytotoxicity indicator), at 2.08 µM; inhibition: at 2 µM, stronger effect = higher value, 0% TNFa-plus-vehicle, 100% no-TNFa wells.

Experiment [2] in a line: reduction of polyQ htt aggregates in cells – imaging, exon1htt(103Q)mCFP cells, high-content imaging, primary screen (AID 483;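 active = visual image review flags a hit and inhibition of aggregation exceeds 20%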;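 also: compound exposure lasted 3 days before fixation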;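 as to nuclei count: percent of the per-plate median nuclei count of sample wells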). The settings on record: exon1htt(103Q)mCFP cell line, aggregate imaging, at 2 µM; inhibition of aggregation: stronger effect = higher value; nuclei count: measured here: cell count, toxicity.
A short description of experiment [3]: endothelial E-selectin expression blockers – imaging, HUVEC, immunofluorescence, MLSMR starter and 10KST1 sets, primary screen (AID 487;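 active = visually confirmed hit in the image check and inhibition above 20%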;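 as to inhibition: signal is fraction of cell area covered by stained E-selectin grains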;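 as to nuclei count: 100% = median nuclei count of all wells on the same plate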). The settings on record: HUVEC TNFalpha-induced E-selectin immunofluorescence imaging, at 2 µM; inhibition: stronger effect = higher value; nuclei count: measured here: cell number, toxicity.
In experiment [4] the target is Voltage-gated potassium channel subunit beta-2 (Rattus norvegicus) (UniProt P62483). Nature of the experiment: inhibitors of rat Kvbeta2 reductase activity – biochemical, NADPH fluorescence, primary screen (AID 622;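 active = fluorescence slope higher than the sample average by over 3 SD, cut at about -0.22 in these data, passing the limit was not always enough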;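 also: slope of raw intensity against log time taken from 70 to 1610 s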). The conditions noted are these: recombinant KvBeta, 4-cyanobenzaldehyde reduction, at 10 µM, stronger effect = higher value.
Voltage-gated potassium channel subunit beta-2 (Rattus norvegicus), sequence (P62483 whole entry, looked up): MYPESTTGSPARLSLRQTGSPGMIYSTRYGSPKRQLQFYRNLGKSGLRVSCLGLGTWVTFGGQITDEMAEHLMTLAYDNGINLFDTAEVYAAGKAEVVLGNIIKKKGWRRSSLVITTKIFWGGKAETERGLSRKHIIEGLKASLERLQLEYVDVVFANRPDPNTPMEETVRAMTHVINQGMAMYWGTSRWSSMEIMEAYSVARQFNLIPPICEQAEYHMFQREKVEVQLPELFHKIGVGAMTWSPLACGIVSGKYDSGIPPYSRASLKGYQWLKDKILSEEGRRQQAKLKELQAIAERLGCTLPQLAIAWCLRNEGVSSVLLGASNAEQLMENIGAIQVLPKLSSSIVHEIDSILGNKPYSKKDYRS
Experiment [5] has the same target. Nature of the experiment: enhancers of rat Kvbeta2 NADPH turnover – biochemical, NADPH fluorescence, primary screen (AID 623;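 active = NADPH fluorescence slope more negative than the mean of all samples by about 3 SD, 99.7% confidence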;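 also: fluorescence intensity change per second fitted from 20 to 320 s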). The conditions noted are these: Recombinant KvBeta, NADPH fluorescence decrease slope, 10 min; at 10 µM; stronger effect = lower value.
The target in experiment [6] is Alpha-2C adrenergic receptor (Homo sapiens) (UniProt P18825). The experiment is described as follows: compounds altering alpha2C-coupled GIRK flux – cell-based, HEK293 alpha2C/GIRK1/2, thallium flux, primary screen (AID 624;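 active = fluorescence slope after compound addition differing from the mean of all screened samples at 99.7% confidence, in either direction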;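 also: slope of fluorescence ratio to pre-addition baseline per second over 15 to 24 s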). The settings on record: thallium flux BTC fluorescence, at 10 µM, actives lie on both sides.
Alpha-2C adrenergic receptor (Homo sapiens), sequence (P18825 whole entry, looked up): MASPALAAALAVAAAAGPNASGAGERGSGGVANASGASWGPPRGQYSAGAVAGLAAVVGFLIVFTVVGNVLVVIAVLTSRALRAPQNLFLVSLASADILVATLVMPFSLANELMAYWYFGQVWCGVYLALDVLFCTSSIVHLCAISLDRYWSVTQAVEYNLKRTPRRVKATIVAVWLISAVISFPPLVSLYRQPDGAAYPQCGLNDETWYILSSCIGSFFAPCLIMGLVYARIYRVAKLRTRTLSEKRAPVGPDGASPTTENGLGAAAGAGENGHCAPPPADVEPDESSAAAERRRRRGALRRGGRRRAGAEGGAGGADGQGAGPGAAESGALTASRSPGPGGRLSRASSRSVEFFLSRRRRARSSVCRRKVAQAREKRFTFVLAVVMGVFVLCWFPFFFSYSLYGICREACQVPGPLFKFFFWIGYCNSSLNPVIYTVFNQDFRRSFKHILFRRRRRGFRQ
Experiment [7] can be described thus: blockers of RIG-like receptor reporter activation – cell-based, Sendai virus stimulus, luciferase, 10K MLSCN set, TLR/RLR signaling modifier project, primary screen (AID 602276;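 active = inhibition at or above 50% at 10 µM; inactive = inhibition below 50%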;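 also: firefly luciferase from ISG56 promoter only with Renilla not read in this screen; 0% = Sendai virus plus DMSO and 100% = medium plus DMSO without virus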). The conditions noted are these: HEK293 RL24 IRF3 luciferase reporter, at 10 µM, stronger effect = higher value. On the technique in general: Reporter assays use an easily measured gene product as a stand-in for the process of interest.

Experiment [8] in a line: TLR3 IRF3 reporter activation blockers – cell-based, poly I:C stimulus, luciferase, 10K MLSCN set, primary screen (AID 602277;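 active = inhibition of the reporter signal at or above 50%; inactive = inhibition below 50%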). The conditions noted are these: HEK293-TLR3 RL24 IRF3 luciferase reporter, at 10 µM, stronger effect = higher value.

Calls of active or inactive are those of the source.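 The calls were made as follows, unless noted: active = inhibition above 20% together with a positive visual image hit; inconclusive = visual image hit but inhibition not above 20%; inactive = no visual image hit.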

A word on the inhibition: it is the relative decrease from the control value, in per cent. For the compound `CCCCCc1c(C)nc(Nc2nc(C)c3cc(OC)ccc3n2)[nH]c1=O`, the cell count in experiment [1] was determined as 411. For the same compound, the inhibition in experiment [1] is 5% (inactive); in experiment [3], 9.5% (inactive); in experiment [7], 12.6% (inactive); in experiment [8], -6.69% (inactive). Further, the inhibition of aggregation in experiment [2] is 7.6% (inactive). Moreover, the nuclei count in experiment [2] came out at 84.7%; in experiment [3], 98%. The fluorescence slope in experiment [4] was -0.598 (inactive). The NADPH fluorescence slope in experiment [5] is 1.7e-05 (inactive). Further, the slope in experiment [6] is 0.00896 (inactive).

For the compound `COCc1nnc(NC(=O)CCCOc2ccccc2)s1`, the cell count in experiment [1] was determined as 732. The inhibition is 2.1% (inactive) in experiment [1], -11.3% (inactive) in experiment [3], 1.61% (inactive) in experiment [7] and 9.03% (inactive) in experiment [8]. Also, in experiment [2], the inhibition of aggregation is -7.8% (inactive). Moreover, the results for the nuclei count in experiment [2] and in experiment [3] were 92% and 103%, respectively. For the same compound, the fluorescence slope in experiment [4] was -0.42 (inactive). The NADPH fluorescence slope in experiment [5] was 9.1e-06 (inactive). Moreover, the slope in experiment [6] was 0.00536 (inactive).

For `CC(=O)N1CCN=C1SCc1ccc(Br)cc1`, the cell count in experiment [1] amounted to 442. For the same compound, the inhibition is 14.5% (inactive) in experiment [1], 39.5% (inactive) in experiment [3], -0.301% (inactive) in experiment [7] and 22.3% (inactive) in experiment [8]. Also, the inhibition of aggregation in experiment [2] was 15.2% (inactive). Besides, the nuclei count in experiment [2] came out at 95.1%; in experiment [3], 98.6%. Further, in experiment [4], the fluorescence slope was -0.632 (inactive). For the same compound, the NADPH fluorescence slope in experiment [5] was -9.6e-06 (inactive). Moreover, the slope in experiment [6] is 0.00733 (inactive).

For `O=C(NCCc1c[nH]c2ccccc12)c1ccc(S(=O)(=O)NCc2ccco2)cc1`, the cell count in experiment [1] was found to be 398. For the same compound, the inhibition is 9.3% (inactive) in experiment [1], -42.9% (inactive) in experiment [3], 15.3% (inactive) in experiment [7] and 30.7% (inactive) in experiment [8]. Also, the inhibition of aggregation in experiment [2] is 14.7% (inactive). Besides, the nuclei count in experiment [2] was 89.6%; in experiment [3], 98.6%. In experiment [4], the fluorescence slope was -0.578 (inactive). The NADPH fluorescence slope in experiment [5] was -2.7e-05 (inactive). In addition, in experiment [6], the slope was 0.00486 (inactive).

For `Cc1ccccc1NC(=O)CN1CCC(NC(=O)Nc2ccccc2)CC1`, in experiment [1], the cell count was found to be 516. Further, the inhibition was -1.9% (inactive) in experiment [1], -121% (inactive) in experiment [3], 9.37% (inactive) in experiment [7] and 9.34% (inactive) in experiment [8]. In addition, in experiment [2], the inhibition of aggregation is 25.9% (inactive). Also, the nuclei count in experiment [2] came out at 68%; in experiment [3] it was 93%. In experiment [4], the fluorescence slope was -0.292 (inactive). For the same compound, the NADPH fluorescence slope in experiment [5] is -4.8e-05 (inactive). Further, the slope in experiment [6] is 0.00566 (inactive).

For `O=C(NC1CCCCC1)N(Cc1ccccc1)Cc1ccco1`, in experiment [1], the cell count is 482. Besides, the inhibition in experiment [1] was 6.5% (inactive); in experiment [3], -214% (inactive); in experiment [7], -9.22% (inactive); in experiment [8], 11.3% (inactive). In addition, the inhibition of aggregation in experiment [2] is 0.2% (inactive). Also, the nuclei count in experiment [2] amounted to 90.9%; in experiment [3] it was 128%. For the same compound, the fluorescence slope in experiment [4] was -0.4 (inactive). Further, the NADPH fluorescence slope in experiment [5] is 6.8e-05 (inactive). For the same compound, in experiment [6], the slope is 0.00512 (inactive).

`COc1cc(NC(=O)CSCc2cnn(-c3ccccc3)c2-n2cccc2)cc(OC)c1`: in experiment [1], the cell count is 662. For the same compound, the inhibition in experiment [1] was 6.1% (inactive); in experiment [3], -32% (inactive); in experiment [7], 15.7% (inactive); in experiment [8] it was 11.2% (inactive). The inhibition of aggregation in experiment [2] was 9.3% (inactive). Besides, the nuclei count in experiment [2] worked out at 97.9%; in experiment [3], 98.1%. For the same compound, the fluorescence slope in experiment [4] is -0.315 (inactive). Also, the NADPH fluorescence slope in experiment [5] was -7.1e-05 (inactive). The slope in experiment [6] is 0.00868 (inactive).

On to `Nc1nnnn1NCc1cccc(OCc2ccccc2)c1`, for which the cell count in experiment [1] was 582. Moreover, the inhibition is -9.5% (inactive) in experiment [1], -2.2% (inactive) in experiment [3], 5.03% (inactive) in experiment [7] and -6.8% (inactive) in experiment [8]. Moreover, in experiment [2], the inhibition of aggregation was 11.2% (inactive). The nuclei count in experiment [2] came to 64.2%; in experiment [3], 137%. For the same compound, in experiment [4], the fluorescence slope was -0.5 (inactive). In addition, the NADPH fluorescence slope in experiment [5] is -2.7e-05 (inactive). The slope in experiment [6] was 0.00425 (inactive).

As to `O=C1CCCN1CCCNc1ncnc2c1[nH]c1ccc(Cl)cc12`, in experiment [1], the cell count was 465. Moreover, the inhibition in experiment [1] is 0.8% (inactive); in experiment [3], -164% (inactive); in experiment [7], -14.5% (inactive); in experiment [8], -66.1% (inactive). Moreover, the inhibition of aggregation in experiment [2] was -18.4% (inactive). Further, the nuclei count in experiment [2] was found to be 101%; in experiment [3], 119%. Further, the fluorescence slope in experiment [4] was -0.391 (inactive). Further, the NADPH fluorescence slope in experiment [5] was 3.6e-05 (inactive). Also, in experiment [6], the slope is 0.00715 (inactive).

Turning to `CC1=C(C(=O)OCC(C)C)C(c2cc3c(cc2Br)OCO3)NC(=O)N1C` (centres undefined), the cell count in experiment [1] was 425. The inhibition is -3.6% (inactive) in experiment [1], -103% (inactive) in experiment [3], 11.4% (inactive) in experiment [7] and 34.6% (inactive) in experiment [8]. In experiment [2], the inhibition of aggregation is -13.3% (inactive). In addition, the nuclei count amounted to 98.5% in experiment [2] and 118% in experiment [3]. In addition, the fluorescence slope in experiment [4] was -0.44 (inactive). The NADPH fluorescence slope in experiment [5] is -3.6e-05 (inactive). Also, in experiment [6], the slope is 0.00323 (inactive).

Take `Cc1ccc2cc3cc(C(=O)N4CC(C)CC(C)C4)oc3nc2c1` (centres undefined): the cell count in experiment [1] worked out at 654. Besides, the inhibition in experiment [1] was -3.9% (inactive); in experiment [3], -77% (inactive); in experiment [7] it was 2.56% (inactive); in experiment [8], -64.4% (inactive). For the same compound, the inhibition of aggregation in experiment [2] is 14.3% (inactive). The nuclei count in experiment [2] turned out to be 86.4%; in experiment [3], 110%. In experiment [4], the fluorescence slope is -0.597 (inactive). For the same compound, in experiment [5], the NADPH fluorescence slope is 7.7e-06 (inactive). The slope in experiment [6] was 0.00635 (inactive).

Regarding `CCC(C)(C(=O)NC1CCCCC1)N(Cc1ccco1)C(=O)c1cnccn1` (centres undefined), the cell count in experiment [1] was 471. Moreover, the inhibition was 0.3% (inactive) in experiment [1], -23.4% (inactive) in experiment [3], 10.7% (inactive) in experiment [7] and 27.6% (inactive) in experiment [8]. In addition, in experiment [2], the inhibition of aggregation is 16.1% (inactive). The nuclei count turned out to be 89.9% in experiment [2] and 110% in experiment [3]. The fluorescence slope in experiment [4] was -0.376 (inactive). The NADPH fluorescence slope in experiment [5] is -4.2e-05 (inactive). Further, in experiment [6], the slope was 0.00684 (inactive).

On to `COCC(=O)Nc1c(C(=O)Nc2ccccc2OC)oc2ccccc12`, for which the cell count in experiment [1] worked out at 602. Further, the inhibition in experiment [1] was -5.9% (inactive); in experiment [3] it was 2.5% (inactive); in experiment [7], -4.76% (inactive); in experiment [8], 11.5% (inactive). In experiment [2], the inhibition of aggregation was 11.9% (inactive). Also, the nuclei count in experiment [2] is 99.1%; in experiment [3], 60.9%. Also, the fluorescence slope in experiment [4] was -0.318 (inactive). Also, in experiment [5], the NADPH fluorescence slope is 1.2e-05 (inactive). The slope in experiment [6] was 0.00625 (inactive).

As for `CC1=C(C(=O)OC(C)C)C(c2ccccn2)n2ncnc2N1` (centres undefined), the cell count in experiment [1] was determined as 751. The inhibition in experiment [1] was -0.6% (inactive); in experiment [3] it was -75.2% (inactive); in experiment [7], 0.999% (inactive); in experiment [8], 30.5% (inactive). The inhibition of aggregation in experiment [2] was -35.6% (inactive). Moreover, the nuclei count in experiment [2] worked out at 79.5%; in experiment [3], 110%. For the same compound, the fluorescence slope in experiment [4] is -0.569 (inactive). For the same compound, the NADPH fluorescence slope in experiment [5] was -3e-05 (inactive). The slope in experiment [6] was 0.00699 (inactive).
